# aSyn UTR act: Activators via SNCA 5'UTR binding, MLPCN; alpha-synuclein 5'UTR reporter, activators screen; activity score, % (tested at 7.5 µM), hits read low; AID 1814, 2009; actives 7.1% (n = 300,000); in the data active means activity score below about -60%
# * hit, by the source's call. The list is a sample of the results.
SMILES,aSyn UTR act
CCOC(=O)c1snc(C(=O)NC2CCCCC2)c1N,-150*
O=C(CSc1ccc(-c2ccccc2)nn1)Nc1ccc2c(c1)OCCO2,-148*
NS(=O)(=O)c1ccc(N/C=C\C(=O)c2cccc3ccccc23)cc1,-65*
CCC(CO)Nc1ncnc2c1cnn2-c1ccc(OC)cc1 (stereo not given),-75*
Cc1cc(=O)oc2cc(OCc3cc4c(cc3Cl)OCO4)ccc12,-66*
Cc1cc(C)n(CCc2nc(-c3cc4ccccc4o3)cs2)n1,-112*
COC(=O)c1c(NC(=O)COc2ccc(Cl)cc2)sc2c1CC(C)(C)NC2(C)C,83
COCC(C)n1c(C)cc(C(=O)CSc2nnnn2-c2ccc(O)cc2)c1C (stereo not given),-82*
Fc1cc(F)c2nc(N3CCCC3)sc2c1,-93*
COc1ccccc1C(=O)NNC(=O)c1ccccc1,-74*
COc1ccc(-c2nc(SCc3ccccc3)n(C(=O)c3ccco3)n2)cc1,-81*
O=C(CCCc1ccccc1)N1CCc2ccccc21,-117*
O=C1CC(c2ccco2)CC2=C1C1c3ccccc3C(=O)N1c1ccccc1N2 (stereo not given),-114*
CCC(=O)Nc1cccc(-c2nnc(-c3ccccc3)o2)c1,-201*
O=C(c1cc(COc2c(F)cccc2F)on1)N1CCC(c2ccccc2F)C1 (stereo not given),-125*
O=C1NC(=S)N/C1=C/c1cccc2ccccc12,-129*
COc1ccc(Oc2nnnn2-c2ccccc2)cc1,-87*
COc1ccc(-c2cnnc(N/N=C/c3ccc(O)cc3)n2)cc1,-77*
Cn1ccsc1=NC(=O)c1ccc(Cl)cc1,-197*
Cc1ncc(/C=C2\C(=O)Nc3ccccc32)[nH]1,-104*
CCn1cc(Br)c(-c2nc3ccccc3c(=O)n2N)n1,-100*
Cc1cc(N/N=C/c2ccc([N+](=O)[O-])o2)nc2ccccc12,-133*
Cc1cccc(/C=C(\C(=O)C(=O)O)c2ccc3ccccc3n2)c1,-118*
O=C(NCCC1=CCCCC1)C(=O)c1c[nH]c2ccccc12,-81*
CCOC(=O)C(C)/C(C)=N/NC(=O)c1cc2ccccc2cc1O (stereo not given),62
SMILES,aSyn UTR act
COC(=O)c1ccc(/C=N/NC(=O)c2cccc(F)c2)cc1,-134*
Clc1ccc(/C=N/Nc2nc(Cl)nc3ccccc23)cc1,-172*
CC(=O)Nc1cccc(-c2csc(Nc3ccc(Cl)cn3)n2)c1,-174*
O=C(Cc1ccccc1)Nc1ccc(N2CCOCC2)cc1,-73*
COc1ccc(N=C/C=C2\C=C(c3ccccc3)OC(C)(C)O2)cc1,-135*
C/C(=C\C(=O)Nc1cc(C)on1)c1ccccc1,-110*
O=C(NCCc1ccc2c(c1)OCCO2)c1ccccc1F,-110*
Cc1ccnc(S(=O)(=O)Cc2ccc([N+](=O)[O-])cc2)n1,-70*
COc1ccc(-n2ncc3c(NCCCN4CCOCC4)ncnc32)cc1,-120*
N/C(=N\OC(=O)c1cccc2ccccc12)c1cccc([N+](=O)[O-])c1,-123*
Cc1ccnc(NC(=O)CSc2ccc3c(c2)OCCO3)c1,-114*
O=C(N=C1N=C2C=CC(Br)=CN2Cc2ccccc21)c1ccc([N+](=O)[O-])cc1[N+](=O)[O-],-106*
O=[N+]([O-])c1ccc2cn(-c3ccccc3)nc2c1,-200*
N=c1oc2ccccc2cc1C(=O)Nc1ccc(F)cc1,-154*
Oc1ccc(/C=N\Nc2nncc(-c3ccccc3)n2)cc1,-174*
O=c1c2ccccc2nnn1CSc1nnc2ccccn12,-93*
O=C(CCSc1ccc(Cl)cc1)N1CCN(c2ncccn2)CC1,-103*
O=C(NC(=S)Nc1ccc2c(c1)OCCO2)c1ccco1,-114*
Cc1ccc(NC(=S)/C(=C(\[O-])c2ccc(C)c([N+](=O)[O-])c2)[n+]2ccccc2)cc1C,-158*
Cc1ccccc1/C=N/N1CCN(c2ccccc2)CC1,-131*
O=C(c1cc([N+](=O)[O-])ccc1N1CCCCC1)N1CCc2ccccc21,81
COc1ccc(/C=C/C(=O)Nc2ccc(-n3nncc3-c3ccc(OC)c(OC)c3)cc2)cc1OC,59
Cc1nn(-c2ccc(N3CCCCC3)nn2)c(C)c1CCC(=O)Nc1cccc(F)c1,-120*
COc1ccc(SCC(=O)c2cc(C)c(OC(=S)N(C)C)c(C)c2)cc1,-82*
O=C(NCCO)c1ccc2c3n(nc2c1)-c1ccc(Cl)cc1CO3,-158*
SMILES,aSyn UTR act
COc1cc(C(=O)OCC(=O)Nc2cc(C)on2)ccc1OCc1ccccc1Cl,-111*
COc1ccc(C(=O)NC(=S)NCC2CCCO2)cc1 (stereo not given),-71*
CSc1ccccc1OCc1cc(C(=O)N(C)Cc2ccc3nsnc3c2)no1,-160*
Cc1ccc(-c2ccc(SCC(=O)N3CCN(c4ccccc4)CC3)nn2)cc1,-91*
O=C(Nc1ccccc1)OCCCc1ccccc1,-119*
O=c1[nH]n(Cc2ccccc2)c(=O)c2ccccc12,-68*
Nc1nn(-c2cccc(F)n2)cc1-c1ccccc1,-113*
O=C(O)CC(=O)Nc1ccc(Oc2ccc(C(F)(F)F)cn2)c(Cl)c1,65
COc1ccccc1/C=C/C=N/NC(=O)c1ccccn1,-74*
Cc1ccc(S(=O)(=O)CCC(=O)N(CCCN2CCOCC2)c2nc3ccccc3s2)cc1,-119*
O=C(Cc1ccccc1)Nc1ccc(N2CCCCC2)cc1,-67*
CCC1(C)Cc2c(sc3nc(SC)n(Cc4ccccc4)c(=O)c23)CO1 (stereo not given),-118*
Nc1c(C(=O)Nc2ccc3c(c2)OCCO3)nnn1Cc1ccc(Cl)cc1,-212*
O=c1/c(=C\c2ccc3c(c2)OCO3)sc2n1CCCN=2,-83*
C/C=C/C(=O)OCC(=O)Nc1nc2ccc(C)cc2s1,-74*
COc1cccc(NC(=O)c2ccc3nsnc3c2)c1,-151*
COc1ccc(OCc2cc(C(=O)N3CCC(OC)CC3)no2)c2ccccc12,-69*
CC1CCN(Cc2c(C(=O)N/N=C/c3ccc(C(C)(C)C)cc3)nnn2-c2nonc2N)CC1,64
O=C(Cc1cc2ccccc2o1)NCc1ccc(F)cc1,-79*
Cc1cc(OCc2ccc(C(=O)n3cccn3)o2)ccc1Cl,-62*
CCOC(=O)CCSc1nc(C)c2cc(C)ccc2n1,-87*
Cc1ccc2c(COC(=O)c3ccccc3Cl)cc(=O)oc2c1,-136*
COc1ccc(CCn2c(=N)c(C(=O)NCc3ccco3)cc3c(=O)n4ccccc4nc32)cc1,-73*
O=C(Nc1ccccc1)c1cnc2n(c1=O)CCS2,-100*
Cc1ccc(C(=O)N2CCc3ccccc32)o1,-94*
SMILES,aSyn UTR act
CNc1ncc(C(=O)c2ccc(Cl)cc2)s1,-124*
CCc1ccc(-c2ccc(C(=O)O)cc2)nc1,-126*
O=C(/C=C/Nc1ccc(Br)cc1F)c1ccccc1,78
O=C(NC(=S)Nc1ccccc1[N+](=O)[O-])c1ccccc1,-136*
O=C(Nc1ccc(C(=O)N2CCCC2)cc1)c1ccccc1F,-65*
CC(C)Cc1cc(C(=O)NCc2ccco2)no1,-92*
c1ccc2c(c1)oc1c(Nc3ccc(CN4CCOCC4)cc3)ncnc12,-102*
Cc1nn(C)c(C)c1S(=O)(=O)N1CCC(C(=O)Nc2ccc3c(c2)OCCO3)CC1,-111*
CCN(CC)c1ccc(Nc2nc(-c3cccnc3)cs2)cc1,-210*
Cc1ccc2cc(NC(=O)Cc3ccccc3)ccc2n1,-127*
Cc1cccc(C)c1OCc1cc(C(=O)NC2CCC2)no1,-66*
Cc1onc(-c2ccccc2Cl)c1C(=O)NCc1ccco1,-80*
Cc1ccc(C)c(-c2[nH]ncc2CN2CCCC(CO)(Cc3ccccc3C)C2)c1 (stereo not given),33
Cc1csc(NC(=O)C2COc3ccccc3O2)n1 (stereo not given),62
Cc1ccnc(NC(=O)/C=C/c2cccs2)c1,-77*

# Source: PubChem BioAssay
